Values joined by “and” are separate entries in the source; they are usually repeats but may differ in a detail not shown here. Equal values may be shown once. Records with an inconclusive call do not appear. Unmarked numbers belong to inactive results. Active and inactive are the calls of the source. Calls come from the whole dose curve; as a rule, active = well fitted curve in the direction sought with a large enough effect; inconclusive = small, poorly fitted or top-dose-only effect, or another doubt; inactive = no such curve, though single readings can be large; an effect the other way counts as inactive or inconclusive.
Experiments:
[1] = biological target: Cellular tumor antigen p53 (Homo sapiens) (UniProt P04637); assay: Primary qHTS for small molecule compounds that upregulate eGFP-tagged delta133p53alpha (in N-terminal) cells. (AID 2060322); settings: NCI-H358 eGFP-delta133p53alpha fluorescence, 24 h; activation: hits give high values; note: nearly all actives have a fitted effect of over 75% in size;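 for activation: series mostly up to about 56 µM; 0% = DMSO vehicle and 100% = reference activator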
Cellular tumor antigen p53 (Homo sapiens), sequence (P04637 whole entry, looked up): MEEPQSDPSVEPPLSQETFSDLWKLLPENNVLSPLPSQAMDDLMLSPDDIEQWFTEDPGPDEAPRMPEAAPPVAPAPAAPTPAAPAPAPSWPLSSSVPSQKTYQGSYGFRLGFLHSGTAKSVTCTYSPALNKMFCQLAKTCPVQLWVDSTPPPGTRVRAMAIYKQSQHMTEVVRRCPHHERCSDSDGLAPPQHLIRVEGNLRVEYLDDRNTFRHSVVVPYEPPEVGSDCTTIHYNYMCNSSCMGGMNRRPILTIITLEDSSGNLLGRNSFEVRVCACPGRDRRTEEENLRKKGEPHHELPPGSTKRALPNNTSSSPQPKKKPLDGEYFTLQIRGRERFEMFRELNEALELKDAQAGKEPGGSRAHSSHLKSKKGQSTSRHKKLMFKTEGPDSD
How it was run: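 NCI-H358 cells pre-induced 24 h with 10 ng/ml doxycycline to express N-terminal eGFP-delta133p53alpha, then dosed 24 h at 37C without doxycycline; fixed, Hoechst-stained, GFP intensity by laser scanning cytometry, normalized to DMSO (0%) and 57.5 uM 5-azacytidine (100%).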

[2] = BET inhibitor-based combinations targeting novel dependencies in MECOM-rearranged (r) AML: SET-2 cell line (AID 2202231); settings: SET-2 AML cells viability, CellTiter-Glo luminescence, 48 h; viability: hits give low values, concentration not given here; note: nearly all actives have a fitted effect of over 35% in size;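 for viability: plate controls were DMSO treated cells for no effect and wells without cells for full effect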
How it was run: (§1)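 Cells were plated at 500 per well and exposed to an 11-point dose series of each drug for 48 hr. Viability was measured by CellTiter-Glo luminescence, normalized to DMSO and empty-well controls, and summarized as AUC and per-cell-line Z-AUC.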

[3] = BET inhibitor-based combinations targeting novel dependencies in MECOM-rearranged (r) AML: OCI-AML3 cell line (AID 2202232); settings: Potency: OCI-AML3 viability; note: nearly all actives have a fitted effect of over 35% in size;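 for viability (% of control): series mostly up to about 46 µM; plate controls were DMSO vehicle wells for no effect and wells without cells for full effect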
How it was run: as §1

[4] = BET inhibitor-based combinations targeting novel dependencies in MECOM-rearranged (r) AML: MV-4-11 cell line (AID 2202233); note: nearly all actives have a fitted effect of over 45% in size;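 for viability, % of control: plate controls were DMSO for no effect and blank wells for full effect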
How it was run: (§2)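 Activity is given as area under the curve and as Z-AUC, mean-centred within each cell line. It comes from 11-point dose curves normalized to DMSO and empty wells. CellTiter-Glo luminescence was read after 48 hr drug exposure of 500 cells/well.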

[5] = BET inhibitor-based combinations targeting novel dependencies in MECOM-rearranged (r) AML: HNT-34 cell line (AID 2202234); note: nearly all actives have a fitted effect of over 35% in size;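 for viability (% of control): plate controls were vehicle wells for no effect and cell-free wells for full effect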
How it was run: as §2

[6] = BET inhibitor-based combinations targeting novel dependencies in MECOM-rearranged (r) AML: AML-191 cell line (AID 2202236; note: nearly all actives have a fitted effect of over 35% in size;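 for viability (% of control): plate controls were vehicle wells for no effect and wells without cells for full effect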)
How it was run: as §1

[7] = BET inhibitor-based combinations targeting novel dependencies in MECOM-rearranged (r) AML: AML-194 cell line (AID 2202237; note: nearly all actives have a fitted effect of over 40% in size;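 for viability (% of control): plate controls were vehicle wells for no effect and wells without cells for full effect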)
How it was run: as §1

[8] = BET inhibitor-based combinations targeting novel dependencies in MECOM-rearranged (r) AML: UCSD-AML1 cell line (AID 2202235); note: nearly all actives have a fitted effect of over 40% in size;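 for viability (% of control): series mostly up to about 46 µM; plate controls were DMSO vehicle wells for no effect and blank wells for full effect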
How it was run: as §2
Potency is the fitted concentration of half-maximal effect.

Structure (SMILES): OC[C@@H](O)[C@@H](O)[C@H](O)[C@@H](O)CO
- activation [1]: 6.34%
- viability [2]: 117%
- Potency [3]: inactive
- Potency [4]: inactive
- Potency [5]: inactive
- Potency [6]: inactive
- Potency [7]: inactive

Structure (SMILES): CN(CCOc1ccc(CC2SC(=O)NC2=O)cc1)c1ccccn1 (configuration not stated)
- activation [1]: 6.69% and 5.38%
- viability [2]: 102%
- Potency [3]: inactive
- Potency [5]: inactive
- Potency [8]: inactive
- Potency [6]: inactive
- Potency [7]: inactive

Structure (SMILES): CCCN[C@H]1CCc2nc(N)sc2C1
- activation [1]: 9.21% and 7.7%
- viability [2]: 116%
- Potency [3]: inactive
- Potency [5]: inactive
- Potency [8]: inactive
- Potency [6]: inactive
- Potency [7]: inactive

Structure (SMILES): NC(=O)c1ncn([C@@H]2O[C@H](CO)[C@@H](O)[C@H]2O)c1N
- activation [1]: -7.53%
- viability [2]: 114%
- Potency [3]: inactive
- Potency [4]: inactive
- Potency [8]: inactive
- Potency [6]: inactive
- Potency [7]: inactive

Structure (SMILES): CN(C(Cc1ccc(OS(=O)(=O)c2cccc3cnccc23)cc1)C(=O)N1CCN(c2ccccc2)CC1)S(=O)(=O)c1cccc2cnccc12 (configuration not stated)
- activation [1]: 8.08%
- viability [2]: 92.1%
- Potency [3]: inactive
- Potency [4]: 7420 nM (active)
- Potency [6]: 9340 nM (active)

Structure (SMILES): COc1cccc2c1C(=O)c1c(O)c3c(c(O)c1C2=O)C[C@@](O)(C(=O)CO)C[C@@H]3O[C@H]1C[C@H](N)[C@H](O)[C@H](C)O1
- Potency [1]: 12300 nM (active)
- Potency [2]: 833 nM (active)
- Potency [3]: 46.8 nM (active)
- Potency [4]: 37.2 nM (active)
- Potency [8]: 93.4 nM (active)
- Potency [6]: 186 nM (active)
- Potency [7]: 186 nM (active)

Structure (SMILES): N#CNC(=NCCCCCCOc1ccc(Cl)cc1)Nc1ccncc1
- activation [1]: 37.2%
- Potency [2]: 13200 nM (active)
- Potency [3]: 10.5 nM (active)
- Potency [4]: 37.2 nM (active)
- Potency [6]: 18.6 nM (active)

Structure (SMILES): COc1ccc(C=Cc2cc(OC)c(OC)c(OC)c2)cc1NC(=O)[C@H](N)CO
- activation [1]: 7.98%
- Potency [2]: 263 nM (active)
- Potency [3]: 296 nM (active)
- Potency [4]: 296 nM (active)
- Potency [6]: 332 nM (active)
- Potency [7]: 296 nM (active)

Structure (SMILES): Cc1cccc(-c2nn(C(=S)Nc3ccccc3)cc2-c2ccnc3ccccc23)n1
- activation [1]: 44.1%
- viability [2]: 97.5%
- Potency [3]: inactive
- Potency [4]: inactive
- Potency [6]: inactive
- Potency [7]: inactive

Structure (SMILES): CCOC(=O)[C@H](CCc1ccccc1)N[C@@H](C)C(=O)N1CCC[C@H]1C(=O)O
- activation [1]: 0%
- viability [2]: 92.2%
- Potency [3]: inactive
- Potency [4]: inactive
- Potency [8]: inactive
- Potency [6]: inactive
- Potency [7]: inactive

Structure (SMILES): CCCc1cc(=O)[nH]c(=S)[nH]1
- activation [1]: -13.4% and -2.19%
- viability [2]: 110%
- Potency [3]: inactive
- Potency [5]: inactive
- Potency [8]: inactive
- Potency [6]: inactive
- Potency [7]: inactive

Structure (SMILES): O=P(O)(O)C(O)(Cn1ccnc1)P(=O)(O)O
- activation [1]: -20.1%
- viability [2]: 112%
- viability (% of control) [3]: 121% [at 5.12 µM]
- viability, % of control [4]: 141% [at 5.12 µM]
- viability (% of control) [8]: 117% [at 5.12 µM]
- viability (% of control) [6]: 112% [at 5.12 µM]
- viability (% of control) [7]: 119% [at 5.12 µM]

Structure (SMILES): Cc1cn([C@@H]2C[C@@H](O)[C@H](CO)O2)c(=O)[nH]c1=O
- activation [1]: -12.7%
- viability [2]: 103%
- Potency [3]: inactive
- Potency [5]: inactive
- Potency [8]: inactive
- Potency [6]: inactive
- Potency [7]: inactive

Structure (SMILES): c1ccc(CNc2nc(NCc3ccccc3)c3ccccc3n2)cc1
- activation [1]: 44.2%
- Potency [2]: 16600 nM (active)
- Potency [3]: 18600 nM (active)
- Potency [4]: 9340 nM (active)
- Potency [8]: 8330 nM (active)
- Potency [6]: 9340 nM (active)
- Potency [7]: 9340 nM (active)

Structure (SMILES): O=C(Nc1cccc(Cl)c1)Nc1ncc(CCNc2ncnc3ccsc23)s1
- activation [1]: -7.26%
- Potency [2]: 20900 nM (active)
- Potency [3]: 166 nM (active)
- Potency [5]: inactive
- Potency [8]: inactive

Structure (SMILES): O=C(NC(Cc1cc(=O)[nH]c2ccccc12)C(=O)O)c1ccc(Cl)cc1 (configuration not stated)
- activation [1]: -0.837% and -7.77%
- viability [2]: 120%
- Potency [3]: inactive
- Potency [4]: inactive
- Potency [8]: inactive
- Potency [6]: inactive
- Potency [7]: inactive

Structure (SMILES): CC1(C)CCC(C)(C)c2cc(NC(=O)c3ccc(C(=O)O)cc3)ccc21
- activation [1]: -13% and 3.42%
- viability [2]: 80.9%
- Potency [3]: inactive
- Potency [5]: 1660 nM (active)
- Potency [8]: inactive

Structure (SMILES): CN(Cc1cc(Br)cc(Br)c1N)C1CCCCC1
- activation [1]: -11.7% and 14.8%
- viability [2]: 102%
- Potency [3]: inactive
- Potency [5]: inactive
- Potency [8]: inactive
- Potency [6]: inactive
- Potency [7]: inactive

Structure (SMILES): Cn1c(=O)c(Oc2ccc(F)cc2F)cc2cnc(NC3CCOCC3)nc21
- activation [1]: -33.7%
- viability [2]: 115%
- Potency [3]: inactive
- Potency [5]: inactive
- Potency [8]: inactive
- Potency [6]: inactive
- Potency [7]: inactive

Structure (SMILES): COc1ccc(-n2c(C)c([N+](=O)[O-])c3ccc(O)cc32)cc1
- activation [1]: -5.31%
- viability [2]: 107%
- Potency [3]: inactive
- Potency [4]: 5250 nM (active)
- Potency [8]: inactive
- Potency [6]: 6610 nM (active)
- Potency [7]: inactive

Structure (SMILES): Nc1nc(N)nc(-c2cc(Cl)ccc2Cl)n1
- activation [1]: 2.82% and 12%
- viability [2]: 105%
- Potency [3]: inactive
- Potency [5]: inactive
- Potency [8]: inactive
- Potency [6]: inactive
- Potency [7]: inactive

Reference: PubChem BioAssay (NCATS)
